Reference: PubChem BioAssay (NCI)
Compounds without any hit were thinned out: in the full panel of roughly 79,000, 15% have a hit. Values without a mark were called inactive. The source made the active and inactive calls. Rule as the data show it: active = growth inhibition above about 70%; inactive = the rest.

Columns and labels:
[1] = NCI Yeast Anticancer Drug Screen. Data for the rad50 strain (AID 155);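 also: 0% = growth of vehicle-only cultures of the same strain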; conditions: S. cerevisiae rad50 strain growth inhibition, hits give high values
Method in brief: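 Inhibition values express reduced yeast growth in compound-treated cultures relative to vehicle-treated controls.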

[2] = NCI Yeast Anticancer Drug Screen. Data for the mec2-1 strain (AID 157); conditions: S. cerevisiae mec2-1 strain, hits give high values
Method in brief: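 Vehicle-treated cultures served as reference for growth inhibition of compound-exposed mec2-1 yeast.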

[3] = NCI Yeast Anticancer Drug Screen. Data for the sgs1 mgt1 strain (AID 161);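 also: 0% = growth of cultures given vehicle only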; conditions: S. cerevisiae sgs1 mgt1 strain, hits give high values
Method in brief: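 Mutant yeast exposed to compound; growth scored against vehicle-only wells.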

[4] = NCI Yeast Anticancer Drug Screen. Data for the cln2 rad14 strain (AID 165);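 also: 0% = growth equal to vehicle treated cultures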; conditions: S. cerevisiae cln2 rad14 strain, hits give high values
Method in brief: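 Each compound was tested on cln2 rad14 yeast. Inhibition of growth was calculated against vehicle-exposed controls.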

[5] = NCI Yeast Anticancer Drug Screen. Data for the bub3 strain (AID 167); conditions: S. cerevisiae bub3 mutant strain, hits give high values
Method in brief: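 Steps: expose the mutant yeast strain to compound; grow alongside vehicle-treated cultures; measure growth; express inhibition against the vehicle cultures.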

[6] = NCI Yeast Anticancer Drug Screen. Data for the mlh1 rad18 strain (AID 175); conditions: S. cerevisiae mlh1 rad18 strain growth inhibition, hits give high values
Method in brief: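 Vehicle-treated cultures served as the reference for growth inhibition in a yeast strain carrying DNA damage repair alterations exposed to each compound.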

[7] = at 5.0 µM (retest, dose inferred, filed as 0.5)
[8] = at 50.0 µM (retest, dose inferred, filed as 5.0)

| Compound | growth inhibition [1, 7] | growth inhibition [1, 8] | growth inhibition ([1]; at 50.0 µM) | growth inhibition [2, 7] | growth inhibition [2, 8] | growth inhibition ([2]; at 50.0 µM) | growth inhibition [3, 7] | growth inhibition [3, 8] | growth inhibition ([3]; at 50.0 µM) | growth inhibition [4, 7] | growth inhibition [4, 8] | growth inhibition ([4]; at 50.0 µM) | growth inhibition [5, 7] | growth inhibition [5, 8] | growth inhibition ([5]; at 50.0 µM) | growth inhibition [6, 7] | growth inhibition [6, 8] | growth inhibition ([6]; at 50.0 µM) |
| --- | --- | --- | --- | --- | --- | --- | --- | --- | --- | --- | --- | --- | --- | --- | --- | --- | --- | --- |
| O=C(CCCc1ccccc1)[O][Hg][c]1ccccc1 | 99% (active) | 99% (active) | 99.7% (active) | 100% (active) | 99% (active) | 99.7% (active) | 98% (active) | 99% (active) | 99.6% (active) | 99% (active) | 99% (active) | 99.2% (active) | 99% (active) | 99% (active) | 99.2% (active) | 99% (active) | 99% (active) | 99% (active) |
| C[CH2][Sn]1([CH2]C)[O]C2C(OC)OC3COC(c4ccccc4)OC3C2[O]1 (stereo not given) | 77% (active) | 80% (active) | 18.4% | 42% | 70% (active) | 61.2% | 67% | 77% (active) | -9.95% | 68% | 40% | -21.4% | 69% | 40% | 71.8% (active) | 53% | 54% | -16.1% |
| [CH3][Sn]([CH3])([Br])[Br].c1ccc(-c2nnc(-c3ccccn3)nc2-c2ccccc2)cc1 | -3% | 80% (active) | 20.4% | -16% | 58% | 32.9% | -9% | 53% | 16.4% | -17% | 90% (active) | 11.8% | -4% | 87% (active) | -3.3% | -23% | 47% | 23.8% |
| c1cc[c]([Pb]([S]c2nc3ccccc3[nH]2)([c]2ccccc2)[c]2ccccc2)cc1 | 99% (active) | 99% (active) | 91.4% (active) | 100% (active) | 99% (active) | 92.7% (active) | 99% (active) | 99% (active) | 92.2% (active) | 99% (active) | 99% (active) | 91.8% (active) | 99% (active) | 99% (active) | 91.3% (active) | 99% (active) | 99% (active) | 90.3% (active) |
| CC(C)C12C=C3CCC4C(C)(C(=O)O)CCCC4(C)C3(CC1)OO2 (stereo not given) | 13% | 90% (active) | 93.7% (active) | -1% | 95% (active) | 95% (active) | 7% | 90% (active) | 97.6% (active) | -6% | 94% (active) | 86.4% (active) | -8% | 91% (active) | 96.4% (active) | 1% | 95% (active) | 96.9% (active) |
